Laboratory results as given in PubChem BioAssay.

assay: TOR pathway reporter MEP2-GFP, retest of hits – S. cerevisiae, flow cytometry GFP, cherry picks, confirmation (AID 2272;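 active means GFP response above 150% of the DMSO control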;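 further: ratio of well signal to plate DMSO mean so 100% equals DMSO level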); conditions: S. cerevisiae MEP2-GFP strain, 3 h, at 10 µM, stronger effect = higher value

GFP response vs DMSO, inactive:
N=c1n(CCN2CCCCC2)c2ccccc2n1CC(=O)c1ccc(Cl)c(Cl)c1 100%, COc1cc(NC(=O)c2ccccc2F)ccc1NC(=O)c1cc2ccccc2o1 107%, CCCC(=O)Nc1ccc(NC(=O)c2cc3ccccc3o2)c(OC)c1 103%, Cc1ccc(NC(=O)CCCSc2nc3ccccc3[nH]2)cc1 98.8%, COc1ccc2c(c1)C=Cc1ccccc1O2 98.3%, Cc1ccc(-n2nc(C)c3c(C)c(CCC(=O)O)c(C)nc32)cc1 96.8%, Oc1ccc(/C=N/Nc2nc(-c3cccnc3)nc3ccccc23)c(O)c1 101%, CCCOc1ccc(N2C(=O)CC(SCCN)C2=O)cc1 (stereo not given) 98.3%, CCN(CC)C(=O)c1ccc(-c2cccs2)s1 94.1%, O=C(COc1ccccc1[N+](=O)[O-])Nc1ccc(NC(=O)c2cc3ccccc3o2)cc1 103%, COCCNC(=O)c1ccccc1-c1nc(-c2ccccc2Cl)no1 105%, COc1ccc(N2C(=O)CC(Sc3ncn[nH]3)C2=O)c(OC)c1 (stereo not given) 110%, COc1ccc(N=Nc2ccc(O)c3ncccc23)cc1 116%, COc1cc(NC(=O)c2ccccc2)ccc1NC(=O)c1cc2ccccc2o1 103%, CS(=O)(=O)N1N=C(c2ccco2)CC1c1ccc(Br)cc1 (stereo not given) 100%, CCN(C(=O)c1ccccc1Cl)c1ccccc1 99.3%, Cc1ccc(NC(=S)N/N=C/c2c(C)[nH]c3ccccc23)cc1 104%, CCc1nnc(NC(=O)c2nc(S(=O)(=O)Cc3cccc(C)c3)ncc2Cl)s1 104%, O=C(NCc1ccc2c(c1)OCO2)c1nc(S(=O)(=O)Cc2ccccc2)ncc1Cl 99.5%, COc1ccccc1-c1noc(-c2cc(OC)c(OC)c(OC)c2)n1 104%, N#C/C(=C\c1c(N2CCCCC2)nc2ccccn2c1=O)C(=O)NCc1ccco1 97.5%, COc1cc(NC(=O)c2ccc(Br)cc2)ccc1NC(=O)c1cc2ccccc2o1 100%, CCOC(=O)CS(=O)(=O)c1nc(-c2ccc(F)cc2)cc(C(F)(F)F)n1 113%, CC[n+]1c(/C=C/c2ccc(N(C)C)cc2)ccc2ccccc21 118%, CCOc1cc(/C=N/Nc2nc(C)cc(=O)[nH]2)ccc1O 104%, Cc1ccc(/C=C/C(=O)c2ccccc(=O)c2O)c(C)c1 137%, COc1ccc(-c2ccc(S(=O)(=O)N3CCOCC3)cc2)cc1 99%, CCNC(=O)c1ccccc1-c1nc(-c2ccccc2Cl)no1 103%, O=C(OCC(=O)N1CCN(C(=O)c2ccco2)CC1)c1cc(-c2ccccc2)nc2ccccc12 130%, Cc1nnc(NC(=O)c2ccc(S(=O)(=O)N3CCCCCC3)cc2)o1 101%, NC(N)=N/N=C/c1ccc(OCc2ccc(Cl)cc2Cl)cc1 105%, Cc1noc(/C=C/c2cccnc2)c1[N+](=O)[O-] 104%, NC(=O)c1ccccc1OCC(=O)c1ccc(Cl)cc1 99.3%, CCc1nnc(NC(=O)c2nc(S(=O)(=O)Cc3ccc(C)cc3)ncc2Cl)s1 102%, CN1/C(=C\C(=O)c2cccc(S(=O)(=O)N3CCCCC3)c2)C(C)(C)c2ccccc21 100%, Cc1n[nH]c(C)c1N1C(=O)c2cccc3c(Br)ccc(c23)C1=O 104%, Cc1nnc(N2C(=O)c3cccc4cccc(c34)C2=O)s1 106%, CS(=O)(=O)N1CCc2cc(C(=O)Nc3ccc(COCC(F)(F)F)cc3)ccc21 100%, O=[N+]([O-])c1ccc(Sc2ccccc2Cl)nc1 112%, CC(=O)Oc1ccc(N2C(=O)C3C4C=CC(CO)(O4)C3C2=O)cc1 (stereo not given) 107%

assay: yeast AGP1-GFP fluorescence change, single-dose – cell-based, flow cytometry, S. cerevisiae, cherry picks, confirmation (AID 2273);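 further: median GFP channel fluorescence over the whole cell population gate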; conditions: S. cerevisiae AGP1-GFP strain, 3 h, at 10 µM

GFP response, % of DMSO, inactive:
N=c1n(CCN2CCCCC2)c2ccccc2n1CC(=O)c1ccc(Cl)c(Cl)c1 99.4%, COc1cc(NC(=O)c2ccccc2F)ccc1NC(=O)c1cc2ccccc2o1 101%, CCCC(=O)Nc1ccc(NC(=O)c2cc3ccccc3o2)c(OC)c1 102%, Cc1ccc(NC(=O)CCCSc2nc3ccccc3[nH]2)cc1 106%, COc1ccc2c(c1)C=Cc1ccccc1O2 95.6%, Cc1ccc(-n2nc(C)c3c(C)c(CCC(=O)O)c(C)nc32)cc1 100%, Oc1ccc(/C=N/Nc2nc(-c3cccnc3)nc3ccccc23)c(O)c1 101%, CCCOc1ccc(N2C(=O)CC(SCCN)C2=O)cc1 (stereo not given) 92.3%, CCN(CC)C(=O)c1ccc(-c2cccs2)s1 99.9%, O=C(COc1ccccc1[N+](=O)[O-])Nc1ccc(NC(=O)c2cc3ccccc3o2)cc1 99.8%, COCCNC(=O)c1ccccc1-c1nc(-c2ccccc2Cl)no1 96%, COc1ccc(N2C(=O)CC(Sc3ncn[nH]3)C2=O)c(OC)c1 (stereo not given) 102%, COc1ccc(N=Nc2ccc(O)c3ncccc23)cc1 94.5%, COc1cc(NC(=O)c2ccccc2)ccc1NC(=O)c1cc2ccccc2o1 101%, CS(=O)(=O)N1N=C(c2ccco2)CC1c1ccc(Br)cc1 (stereo not given) 96.8%, CCN(C(=O)c1ccccc1Cl)c1ccccc1 98.8%, Cc1ccc(NC(=S)N/N=C/c2c(C)[nH]c3ccccc23)cc1 90.1%, CCc1nnc(NC(=O)c2nc(S(=O)(=O)Cc3cccc(C)c3)ncc2Cl)s1 105%, O=C(NCc1ccc2c(c1)OCO2)c1nc(S(=O)(=O)Cc2ccccc2)ncc1Cl 94.5%, COc1ccccc1-c1noc(-c2cc(OC)c(OC)c(OC)c2)n1 99.2%, N#C/C(=C\c1c(N2CCCCC2)nc2ccccn2c1=O)C(=O)NCc1ccco1 99.7%, COc1cc(NC(=O)c2ccc(Br)cc2)ccc1NC(=O)c1cc2ccccc2o1 95.7%, CCOC(=O)CS(=O)(=O)c1nc(-c2ccc(F)cc2)cc(C(F)(F)F)n1 108%, CC[n+]1c(/C=C/c2ccc(N(C)C)cc2)ccc2ccccc21 101%, CCOc1cc(/C=N/Nc2nc(C)cc(=O)[nH]2)ccc1O 100%, Cc1ccc(/C=C/C(=O)c2ccccc(=O)c2O)c(C)c1 84.3%, COc1ccc(-c2ccc(S(=O)(=O)N3CCOCC3)cc2)cc1 100%, CCNC(=O)c1ccccc1-c1nc(-c2ccccc2Cl)no1 98.6%, O=C(OCC(=O)N1CCN(C(=O)c2ccco2)CC1)c1cc(-c2ccccc2)nc2ccccc12 136%, Cc1nnc(NC(=O)c2ccc(S(=O)(=O)N3CCCCCC3)cc2)o1 99%, NC(N)=N/N=C/c1ccc(OCc2ccc(Cl)cc2Cl)cc1 99.1%, Cc1noc(/C=C/c2cccnc2)c1[N+](=O)[O-] 92.4%, NC(=O)c1ccccc1OCC(=O)c1ccc(Cl)cc1 102%, CCc1nnc(NC(=O)c2nc(S(=O)(=O)Cc3ccc(C)cc3)ncc2Cl)s1 103%, CN1/C(=C\C(=O)c2cccc(S(=O)(=O)N3CCCCC3)c2)C(C)(C)c2ccccc21 97.2%, Cc1n[nH]c(C)c1N1C(=O)c2cccc3c(Br)ccc(c23)C1=O 92.5%, Cc1nnc(N2C(=O)c3cccc4cccc(c34)C2=O)s1 100%, CS(=O)(=O)N1CCc2cc(C(=O)Nc3ccc(COCC(F)(F)F)cc3)ccc21 96.1%, O=[N+]([O-])c1ccc(Sc2ccccc2Cl)nc1 106%, CC(=O)Oc1ccc(N2C(=O)C3C4C=CC(CO)(O4)C3C2=O)cc1 (stereo not given) 101%
